Source: PubChem (The Scripps Research Institute Molecular Screening Center)
hgDAF-12 ag: agonists of H. glycines DAF-12 nuclear receptor; HEK293 GAL4-hgDAF12 UAS-luciferase reporter, agonist luminescence; normalized to butyrate control; activation, % at 6.8 µM; 370,000 tested, 1.8% active; AID 687014;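 active = activation above a cutoff set at the mean of all screened compounds plus 3 SD, cut at about 10% in these data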;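 note: 0% = DMSO wells and 100% = sodium butyrate wells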
DAX1 inh-1: inhibitors of human orphan nuclear receptor DAX1 (NR0B1). P51843. HEK293 Gal4-DAX1 luciferase reporter, luminescence. inhibition, % at 6.75 µM. 340,000 tested, 0.99% active. AID 504766;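 active = inhibition above the mean over all tested compounds plus 3 SD, cut at about 4.2% in these data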;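 note: 0% = DAX1-transfected cells with DMSO and 100% = empty-vector control cells with DMSO; inhibition shows as a rise in luminescence from relieved DAX1 repression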
Target sequence (P51843 207-470 limits assumed): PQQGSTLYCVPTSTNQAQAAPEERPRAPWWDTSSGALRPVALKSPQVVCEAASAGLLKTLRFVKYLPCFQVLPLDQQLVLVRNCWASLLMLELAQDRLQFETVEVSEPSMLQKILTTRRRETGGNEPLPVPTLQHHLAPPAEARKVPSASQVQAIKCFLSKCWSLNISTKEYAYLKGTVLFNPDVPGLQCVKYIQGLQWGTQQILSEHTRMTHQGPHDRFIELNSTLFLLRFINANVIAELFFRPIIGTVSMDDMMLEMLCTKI
hcDAF12 agonist: activates DAF-12 receptor from parasite H. contortus. 370,000 tested, 1.4% active. HEK293 hcDAF-12 lit1-tk-luc reporter, luminescence; 0% DMSO, 100% Δ7-dafachronic acid. activation, % at 6.8 µM;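 active = activation above the mean of all tested compounds plus 3 SD, cut at about 5.5% in these data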;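 note: 100% = response to 3 µM Δ7-dafachronic acid high control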
ssDAF12 agonist: S. stercoralis DAF-12 activation, primary screen; HEK293 ssDAF-12/GRIP1 lit1-tk-luc reporter, luminescence; % of 3 µM dafachronic acid response; activation, % at 6.8 µM; 370,000 tested, 1% active; AID 652126;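 active = activation above the mean over all tested compounds plus 3 SD, cut at about 0.9% in these data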;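 note: 0% = DMSO-only wells and 100% = 3 µM delta7-dafachronic acid wells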
DAX1 inh-2: DAX1 (NR0B1) inhibition, primary screen | HEK293T StAR-luciferase reporter, SF-1/DAX-1 repression relief | inhibition, % at 6.8 µM | 370,000 tested, 1.1% active | AID 652010;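 active = inhibition above the mean over all tested compounds plus 3 SD, cut at about 3.6% in these data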;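 note: 0% = DAX-1 cells with DMSO and 100% = cells lacking DAX-1 with DMSO; higher inhibition means more luminescence from relief of DAX-1 repression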
AHR act: human AHR activation. AHR-responsive luciferase reporter cells, luminescence. 320,000 tested, 2.5% active. AID 2796. activation, % at 5 µM; in the data active = activation above about 47%;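 note: 0% = vehicle wells and 100% = reference agonist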
LXR ag: LXR-beta agonism as hcDAF-12 counter-screen; shares compounds with hcDAF12 agonist; HEK293 Gal4-LXR tk-luc reporter, luminescence, 24 h; normalized: DMSO 0%, positive control 100%; activation, % at 6.8 µM; 3,400 tested, under 10 active;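 active = mean percent activation of the reporter above a cutoff set as the average over tested compounds plus their standard deviation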
Target sequence (P55055 whole entry, looked up, the tested form may be a part): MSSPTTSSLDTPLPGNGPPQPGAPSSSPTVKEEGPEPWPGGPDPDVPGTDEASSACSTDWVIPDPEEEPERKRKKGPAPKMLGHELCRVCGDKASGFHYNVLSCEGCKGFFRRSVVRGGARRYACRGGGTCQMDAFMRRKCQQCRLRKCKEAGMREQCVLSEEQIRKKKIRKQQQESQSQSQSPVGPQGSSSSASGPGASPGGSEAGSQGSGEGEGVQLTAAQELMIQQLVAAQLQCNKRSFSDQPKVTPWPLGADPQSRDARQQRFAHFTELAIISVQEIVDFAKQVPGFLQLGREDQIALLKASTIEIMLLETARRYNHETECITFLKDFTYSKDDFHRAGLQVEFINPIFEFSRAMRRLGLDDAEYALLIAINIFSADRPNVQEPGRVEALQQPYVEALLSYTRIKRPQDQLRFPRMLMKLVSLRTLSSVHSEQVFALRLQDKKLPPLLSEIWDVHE
hcDAF12 ag: hcDAF-12 agonism, confirmation assay; activation, % at 6.8 µM; AID 743032; 3,400 tested, 61% active; shares compounds with hcDAF12 agonist; HEK293 hcDAF-12 lit1-tk-luc reporter, luminescence; % of Δ7-dafachronic acid response;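 active = mean activation across triplicate tests above the threshold derived from the earlier primary screen, cut at about 5.5% in these data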;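 note: 0% = DMSO only wells and 100% = 3 µM Δ7-dafachronic acid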
Numbers without * were called inactive. In the library only some 5.7% were active in any assay of this set; here they are far more common.

Results for CC(C)CN(C(=O)C(c1ccccc1)c1ccccc1)c1c(N)n(CC(C)C)c(=O)[nH]c1=O ?
hgDAF-12 ag: 2.7; DAX1 inh-1: 0.3; hcDAF12 agonist: 0.2; ssDAF12 agonist: -1.3; DAX1 inh-2: -0.4; AHR act: 1.1

How did Cc1cccc(CCNC(=O)C2CCN(S(=O)(=O)N3CCOCC3)CC2)c1 do in these assays?
hgDAF-12 ag: -1.1; DAX1 inh-1: 0.6; hcDAF12 agonist: -1.9; ssDAF12 agonist: -0.8; DAX1 inh-2: 0.0; AHR act: -1.4

What do the screens show for `CC1=NN(c2ccc(C)cc2)C(=O)/C1=C\c1ccc(Br)s1`?
hgDAF-12 ag: -0.5; DAX1 inh-1: 0.5; hcDAF12 agonist: 9.5*; ssDAF12 agonist: 0.4; DAX1 inh-2: -0.3; AHR act: 39.0; LXR ag: -0.1; hcDAF12 ag: 4.9

Results for COc1cccc(CNC(=O)CCNC(=O)c2ccco2)c1 ?
hgDAF-12 ag: 0.0; DAX1 inh-1: 2.2; hcDAF12 agonist: 0.0; ssDAF12 agonist: -1.1; DAX1 inh-2: 0.2; AHR act: -1.8

Results for COc1ccc2c(c1OC)C(=O)N1C(C(=O)O)Cc3c([nH]c4ccccc34)C21 (stereo not drawn) ?
hgDAF-12 ag: 2.5; DAX1 inh-1: 1.9; hcDAF12 agonist: 8.8*; ssDAF12 agonist: 0.5; DAX1 inh-2: 1.0; AHR act: 37.5; LXR ag: -0.3; hcDAF12 ag: 2.8

What do the screens show for `CCc1ccc(OCc2nc(-c3ccccn3)no2)c(Br)c1`?
hgDAF-12 ag: 8.4; DAX1 inh-1: -1.4; hcDAF12 agonist: 7.7*; ssDAF12 agonist: 1.0*; DAX1 inh-2: 7.1*; AHR act: -6.3; LXR ag: 1.5; hcDAF12 ag: 6.4*

Results for Cc1cc(C(=O)N2CCCC(C(=O)c3cc(F)ccc3F)C2)c(C)o1 (stereo not drawn) ?
hgDAF-12 ag: 0.0; DAX1 inh-1: -1.9; hcDAF12 agonist: -1.8; ssDAF12 agonist: -1.7; DAX1 inh-2: -0.5; AHR act: 0.7

How did COc1cc(/C=N/Nc2ccccn2)ccc1O do in these assays?
hgDAF-12 ag: 12.1*; DAX1 inh-1: 4.3*; hcDAF12 agonist: 7.3*; ssDAF12 agonist: 0.0; DAX1 inh-2: 2.3; AHR act: 27.1; LXR ag: 0.8; hcDAF12 ag: 7.6*

What do the screens show for `O=c1cc(-c2ccco2)oc2ccccc12`?
hgDAF-12 ag: 1.0; DAX1 inh-1: 2.6; hcDAF12 agonist: -0.3; ssDAF12 agonist: -1.0; DAX1 inh-2: 0.5

Results for CC(=O)c1ccc(OCc2cc(=O)n3ccsc3n2)cc1 ?
hgDAF-12 ag: 8.8; DAX1 inh-1: 3.8; hcDAF12 agonist: 9.8*; ssDAF12 agonist: -1.0; DAX1 inh-2: 1.4; AHR act: 0.9; LXR ag: 0.3; hcDAF12 ag: 3.1

What do the screens show for `CCCC(=O)Nc1nc2ccc3nc(C)sc3c2s1`?
hgDAF-12 ag: 2.6; DAX1 inh-1: 3.0; hcDAF12 agonist: 0.1; ssDAF12 agonist: -1.1; DAX1 inh-2: 0.1; AHR act: -1.3

Results for CC(=O)c1ccc2c3c(cccc13)C(=O)N(CCc1ccccc1)C2=O ?
hgDAF-12 ag: 8.4; DAX1 inh-1: 0.0; hcDAF12 agonist: 8.4*; ssDAF12 agonist: 3.0*; DAX1 inh-2: 1.0; AHR act: 72.0*; LXR ag: 0.6; hcDAF12 ag: 9.7*

What do the screens show for `Cc1cc2occ(CC(=O)N(CC(C)C)c3c(N)n(Cc4ccccc4)c(=O)[nH]c3=O)c2cc1C`?
hgDAF-12 ag: -1.3; DAX1 inh-1: 0.7; hcDAF12 agonist: 0.0; ssDAF12 agonist: -0.5; DAX1 inh-2: 0.5; AHR act: 4.6

Results for Cc1ccc(NC(=O)c2ccc(CNc3c(N4CCC(C)CC4)c(=O)c3=O)cc2)cc1 ?
hgDAF-12 ag: 0.9; DAX1 inh-1: -1.2; hcDAF12 agonist: 0.5; ssDAF12 agonist: -1.5; DAX1 inh-2: -0.1; AHR act: 2.5

What do the screens show for `O=C(Nc1ccccc1)c1ccc(F)cc1F`?
hgDAF-12 ag: 2.0; DAX1 inh-1: 0.9; hcDAF12 agonist: 1.7; ssDAF12 agonist: -0.2; DAX1 inh-2: 0.5; AHR act: -1.4

Results for Cc1ccc2[nH]c(CNC(=O)c3ccccc3F)cc2c1 ?
hgDAF-12 ag: 2.2; DAX1 inh-1: 2.9; hcDAF12 agonist: 2.6; ssDAF12 agonist: -0.9; DAX1 inh-2: -0.1; AHR act: 18.9

Results for COc1cccc(/C=C2\SC(=O)N(CCC(=O)NNC(=O)c3ccccc3Cl)C2=O)c1 ?
hgDAF-12 ag: -0.3; DAX1 inh-1: -1.1; hcDAF12 agonist: -2.4; ssDAF12 agonist: -1.4; DAX1 inh-2: -0.1; AHR act: 36.4

How did Oc1ccc(-c2nccc(-c3cccs3)n2)cc1 do in these assays?
hgDAF-12 ag: 13.6*; DAX1 inh-1: 4.8*; hcDAF12 agonist: 11.9*; ssDAF12 agonist: 1.0*; DAX1 inh-2: 1.8; AHR act: 69.8*; LXR ag: 0.9; hcDAF12 ag: 10.7*

How did CC(=O)Nc1sc2c(c1-c1nc3ccccc3s1)CNC2 do in these assays?
hgDAF-12 ag: 1.7; hcDAF12 agonist: 16.1*; ssDAF12 agonist: 1.6*; LXR ag: 0.0; hcDAF12 ag: 9.8*

What do the screens show for `CCC(C)[C@H](NC(=O)Nc1ccccc1F)C(=O)O` (stereo partly drawn)?
hgDAF-12 ag: 0.5; DAX1 inh-1: -1.2; hcDAF12 agonist: -0.5; ssDAF12 agonist: -1.2; DAX1 inh-2: 0.2; AHR act: 3.4

How did COc1cc(C#Cc2c(C=O)n(C)c3ccccc23)cc(OC)c1 do in these assays?
hgDAF-12 ag: 1.4; DAX1 inh-1: -0.2; hcDAF12 agonist: 6.9*; ssDAF12 agonist: -0.4; DAX1 inh-2: 0.4; AHR act: 32.8; LXR ag: -0.2; hcDAF12 ag: 3.1

What do the screens show for `CN(C)S(=O)(=O)c1cccc(C(=O)Nc2ccccc2Cl)c1`?
hgDAF-12 ag: 1.1; DAX1 inh-1: -0.3; hcDAF12 agonist: -0.7; ssDAF12 agonist: -0.8; DAX1 inh-2: -0.9; AHR act: -0.2

What do the screens show for `CC(=O)c1ccc(OC(C)c2nc3ccccc3s2)cc1` (stereo not drawn)?
hgDAF-12 ag: 4.6; DAX1 inh-1: 1.6; hcDAF12 agonist: 7.7*; ssDAF12 agonist: 1.0*; DAX1 inh-2: 0.3; AHR act: 14.7; LXR ag: 0.4; hcDAF12 ag: 9.6*
